Experimental data published in PubChem BioAssay AID485353 (National Center for Advancing Translational Sciences (NCATS), 2010).
About 610 (0.18%) of roughly 330,000 compounds were called active. Roughly 2% stayed inconclusive and do not appear here. The call rests on the fitted dose curve. The entries come from a sample that favours actives as a whole. Entries that show only a call come without a potency.

assay: qHTS of Yeast-based Assay for SARS-CoV PLP; further: nearly all actives have a fitted effect of over 55% in size; details: S. cerevisiae expressing SARS-CoV PLpro; Potency: growth rescue; series mostly up to 32.9 µM
Potency means the concentration at half of the fitted maximal effect.

Row | Compound | Potency
1 | COC(=O)CCC(=O)N1CCCC(CO)(Cc2ccccc2)C1 (centres undefined) | inactive
2 | CCCCOc1ccc(NC(=O)[C@@H]2CCCN2C(=O)C2CCN(S(=O)(=O)c3ccc(C)cc3)CC2)cc1 | inactive
3 | CC(=N\NC(=O)c1cc(Br)ccc1O)/C(=N/O)C(=O)Nc1ccccc1 | inactive
4 | COc1ccc(CC(=O)N/N=C/c2cc([N+](=O)[O-])cc(Br)c2O)cc1 | inactive
5 | O=C(CN1C(=O)/C(=C/c2ccccc2F)Sc2ccccc21)NCc1cccnc1 | inactive
6 | C=CCn1c(C23CC4CC(CC(C4)C2)C3)n[nH]c1=S | 11.2 µM (active)
7 | COc1ccc(-c2[nH]ncc2/C=N/NC(=O)c2cc(Br)ccc2O)c(OC)c1 | inactive
8 | O=C(CCc1nnc(CCCCc2ccccc2)o1)NC(c1cccnc1)C(F)(F)F (centres undefined) | inactive
9 | COc1ccc(NC(=O)CCS(=O)(=O)c2cc3c(cc2Cl)NC(=O)CO3)cc1OC | 10 µM (active)
10 | COc1cccc(C(CC(=O)NCCN2CCOCC2)NS(=O)(=O)c2ccc(C)cc2)c1OC (centres undefined) | inactive
11 | O=C(COC(=O)Cc1ccccc1F)NNC(=O)c1ccc(Cl)cc1 | inactive
12 | CCOC(=O)c1c(/N=C/C2C(=O)CC(C)(C)CC2=O)sc(C)c1C | 3.16 µM (active)
13 | CCOC(=O)N1CCN(C(=O)COC(=O)c2cccc(S(C)(=O)=O)c2)CC1 | inactive
14 | CN(C(=O)CN1C(=O)NC(C)(CCc2ccccc2)C1=O)c1ccccc1 (centres undefined) | inactive
15 | CC(=O)c1cn(CCCCCCCCCCn2cc(C(C)=O)c(=O)[nH]c2=O)c(=O)[nH]c1=O | inactive
16 | CCOC(=O)c1c(N)c(C#N)nn1-c1ccccc1C(=O)OC | inactive
17 | CN(C)c1ccc(C(=S)N2CCN(C(=S)Nc3ccc(Cl)cc3)CC2)cc1 | inactive
18 | Cn1c(=O)c2c(SCC(=O)N3CCOCC3)nc(C3CC3)nc2n(C)c1=O | inactive
19 | CCCCOC(=O)CNc1nnc(SCC(=O)OCC)[nH]c1=O | inactive
20 | COC(=O)c1cc(OC)c(OC)cc1NC(=O)CSc1ccc(C)cc1 | inactive
21 | COC(=O)C1(C)NC(c2ccc(C)cc2)C2C(=O)N(c3ccc(F)cc3)C(=O)C21 (centres undefined) | inactive
22 | O=C(Oc1cccc(N2C(=O)C3C4c5ccccc5C(c5ccccc54)C3C2=O)c1)c1ccco1 (centres undefined) | inactive
23 | COc1cccc(NC(=O)CN(C)C(C)C(=O)Nc2ccc(C#N)cc2)c1 (centres undefined) | inactive
24 | COc1ccc2ccccc2c1/C=N/NC(=O)c1cc(C)[nH]n1 | inactive
25 | COc1ccc(N(C(=O)CNC(=O)c2ccco2)C(C(=O)NCC2CCCO2)c2ccccc2)cc1Cl (centres undefined) | inactive
26 | CCCCCOc1ccc(/C=C/C(=O)NCCc2nc3ccccc3[nH]2)cc1OC | inactive
27 | CCc1nccn1CCC(=O)N1CCCC(N2CCN(c3ccccc3F)CC2)C1 (centres undefined) | inactive
28 | Cc1ccccc1Cn1nc(C)c(NC(=O)C(F)(F)F)c1C | inactive
29 | COC(=O)c1ccc(C(NC(=O)OCc2ccccc2)/C(C)=C/[C@@H](C)C(=O)NCc2ccc(OC)c(OC)c2)cc1 (some centres undefined) | inactive
